Test results taken from PubChem BioAssay (Tox21).
Several values for one entry are separate records, joined by “and”; a condition that tells them apart may be missing. Equal values may be shown once. Inconclusive results are not listed. Values without a mark were called inactive. Activity calls are given as the source filed them. The call rests on the fitted dose curve; in most records, active means well fitted cell-killing curve with a large enough effect in the repeat runs; inconclusive means weak or mixed curves, or effect the other way; inactive means no such curve, though single readings can be large or run the other way. Residues, ends and D or L forms follow the SMILES beside them.

Test: qHTS assay to identify small molecule antagonists of the glucocorticoid receptor (GR) signaling pathway - cell viability counter screen (AID 720693); further: nearly all actives have a fitted effect of over 55% in size
Settings: GR-bla HeLa viability, CellTiter-Glo luminescence, 18 h, with 5 nM dexamethasone present; series mostly up to 58.5 µM; viability change, negative = cytotoxic: at the top concentration
On the % scale 0 is the no-effect control and ±100 the full control effect; potency means the concentration at half of the fitted maximal effect.

Row | SMILES | Potency | viability change, negative = cytotoxic
1 | CCOC(=O)COc1ccc2c(=O)cc(-c3ccccc3)oc2c1 | inactive | –
2 | CC/C=C\C/C=C\C/C=C\C/C=C\C/C=C\C/C=C\CCC(=O)O | – | 1.21%
3 | CC(C)C[C@@H](NC(=O)[C@@H](O)[C@H](N)Cc1ccccc1)C(=O)O | – | -6.5%
4 | O=C1CCC/C=C\CCCCCCCCCC1 | – | -6.44%
5 | O=C(O)c1ccc(NC2OC[C@@H](O)[C@H](O)[C@H]2O)cc1 (stereo partly drawn) | – | 5.31%
6 | CC(C)[C@H](NC(=O)[C@H](CC(=O)O)NC(=O)[C@H](CCCCN)NC(=O)[C@@H](N)CCCN=C(N)N)C(=O)N[C@@H](Cc1ccc(O)cc1)C(=O)O (H-RKDVY-OH) | – | 0.501%
7 | CO/N=C(\C(=O)N[C@@H]1C(=O)N2C(C(=O)O)=C(CSc3nc(C)c(CC(=O)O)s3)CS[C@H]12)c1csc(N)n1 | – | 1.25%
8 | CC[C@H]1OC(=O)C[C@@H](O)[C@H](C)[C@@H](O[C@@H]2O[C@H](C)[C@@H](O)[C@H](N(C)C)[C@H]2O)[C@@H](CCN2C[C@H](C)C[C@H](C)C2)C[C@@H](C)C(=O)/C=C/C(C)=C/[C@@H]1CO[C@@H]1O[C@H](C)[C@@H](O)[C@@H](OC)[C@H]1OC | – | 16.9%
9 | O=C1CCCCCCCCCCCCCC1 | – | -5.33%
10 | C[C@@H]1C[C@H]2[C@@H]3C[C@H](F)C4=CC(=O)C=C[C@]4(C)[C@@]3(Cl)[C@@H](O)C[C@]2(C)[C@H]1C(=O)COC(=O)C(C)(C)C | – | 14.2%
11 | NCCCC(=O)O | – | -3.32%
12 | c1ccc2c(c1)OCC(CN1CCCCC1)O2 (stereo not drawn) | – | 2.77%
13 | Cc1cn([C@H]2C[C@H](O)[C@@H](CO)O2)c(=O)[nH]c1=O | – | -4.9%
14 | c1ccc(-c2ccc(C(c3ccccc3)n3ccnc3)cc2)cc1 (stereo not drawn) | – | -17.6%
15 | CN=C(N)NCCC[C@H](N)C(=O)O | inactive | –
16 | C[N+]1(CCCCC[N+]2(C)CCCC2)CCCC1 | – | -16.6%
17 | Cc1cc(-c2ccc(N=Nc3ccc4c(S(=O)(=O)O)cc(S(=O)(=O)O)c(N)c4c3O)c(C)c2)ccc1N=Nc1ccc2c(S(=O)(=O)O)cc(S(=O)(=O)O)c(N)c2c1O | inactive | –
18 | O=C(O)[C@@H]1C[C@H](CP(=O)(O)O)CCN1 | – | 1.87%
19 | Cc1c(O)c(=O)ccn1C | – | -7.09%

Row | SMILES | Potency | viability change, negative = cytotoxic
20 | CC1(C)S[C@@H]2[C@H](N3C(=O)C(c4ccccc4)NC3(C)C)C(=O)N2[C@H]1C(=O)O (stereo partly drawn) | – | -11.8%
21 | CN1CCN(CCCN2c3ccccc3Sc3ccc(Cl)cc32)CC1 | 23.9 µM (active) | –
22 | COc1ccc(/C=C/C(=O)Nc2ccccc2C(=O)O)cc1OC | – | 7.85%
23 | O=C(O)[C@H]1CN(C/C=C/P(=O)(O)O)CCN1 | – | 11.4%
24 | CCC(=O)OC(OP(=O)(CCCCc1ccccc1)CC(=O)N1C[C@H](C2CCCCC2)C[C@H]1C(=O)O)C(C)C (stereo partly drawn) | – | 0.547%
25 | CC(C)COC(=O)OCN1C(=O)CN(CCN2CC(=O)N(COC(=O)OCC(C)C)C(=O)C2)CC1=O | – | 13.4%
26 | CCSCC | – | 0.185% [at 78.9 µM]
27 | CCCCCCCCCC(=O)NO | inactive | –
28 | CCN(CC)C(=O)[C@]1(c2ccccc2)C[C@@H]1CN | – | -1.08%
29 | CC(C)=CCC/C(C)=C/CC/C(C)=C/CC/C(C)=C/CC1=C(C)C(=O)c2ccccc2C1=O | inactive | –
30 | C[Se]CC[C@H](N)C(=O)O | – | -1.63%
31 | CN(C/C=C/c1ccccc1)Cc1cccc2ccccc12 | – | 0.58%
32 | CC1CCCC(C)N1NC(=O)c1ccc(Cl)c(S(N)(=O)=O)c1 (stereo not drawn) | – | 6.23% [at 27 µM]
33 | CC(C)CCC[C@@H](C)[C@H]1CC[C@H]2[C@@H]3CC[C@@H]4C[C@H](O)CC[C@]4(C)[C@H]3CC[C@]12C | – | 10.2%
34 | O=[N+]([O-])c1ccc(O)c2ncccc12 | – | -7.14%
35 | CCCCCCCCCCCCCCCC(=O)OC[C@H](COP(=O)([O-])OCC[N+](C)(C)C)OC(=O)CCCCCCCCCCCCCCC | – | -0.439%
36 | Nc1cc(Cl)c(NC2=NCCN2)c(Cl)c1 | – | -1.6%
37 | Cc1cc(CC(C)CC(C)(C)C)n(O)c(=O)c1 (stereo not drawn) (tested in a mixture with another compound) | 15.1 µM (active) | –

Test: qHTS assay for identifying genotoxic compounds that show differential cytotoxicity against isogenic chicken DT40 cell lines with known DNA damage response pathways - wild type cell line (AID 743012); further: nearly all actives have a fitted effect of over 60% in size
Settings: DT40 wild type chicken cells viability, CellTiter-Glo, 40 h; series mostly up to 68.4 µM; activity change, negative = cytotoxicity: at the top concentration
Procedure, shortened: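 Cells (DT40 wild type, 300/well) are treated with DMSO-dissolved compounds after a ~0.5 h pre-incubation and kept 40 h at 37 C/5% CO2. Viability is then measured by CellTiter-Glo luminescence following 30 min at room temperature.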

Row | SMILES | Potency | activity change, negative = cytotoxicity
38 | CC/C=C\C/C=C\C/C=C\C/C=C\C/C=C\C/C=C\CCC(=O)O | 26.6 µM (active) | –
39 | CC(C)C[C@@H](NC(=O)[C@@H](O)[C@H](N)Cc1ccccc1)C(=O)O | – | -2.4%
40 | O=C1CCC/C=C\CCCCCCCCCC1 | – | -18.8%
41 | O=C(O)c1ccc(NC2OC[C@@H](O)[C@H](O)[C@H]2O)cc1 (stereo partly drawn) | – | 16.8%
42 | CC(C)[C@H](NC(=O)[C@H](CC(=O)O)NC(=O)[C@H](CCCCN)NC(=O)[C@@H](N)CCCN=C(N)N)C(=O)N[C@@H](Cc1ccc(O)cc1)C(=O)O (H-RKDVY-OH) | – | -0.387%
43 | CO/N=C(\C(=O)N[C@@H]1C(=O)N2C(C(=O)O)=C(CSc3nc(C)c(CC(=O)O)s3)CS[C@H]12)c1csc(N)n1 | – | 14.5%
44 | CC[C@H]1OC(=O)C[C@@H](O)[C@H](C)[C@@H](O[C@@H]2O[C@H](C)[C@@H](O)[C@H](N(C)C)[C@H]2O)[C@@H](CCN2C[C@H](C)C[C@H](C)C2)C[C@@H](C)C(=O)/C=C/C(C)=C/[C@@H]1CO[C@@H]1O[C@H](C)[C@@H](O)[C@@H](OC)[C@H]1OC | – | -14%
45 | O=C1CCCCCCCCCCCCCC1 | – | -15.3%
46 | C[C@@H]1C[C@H]2[C@@H]3C[C@H](F)C4=CC(=O)C=C[C@]4(C)[C@@]3(Cl)[C@@H](O)C[C@]2(C)[C@H]1C(=O)COC(=O)C(C)(C)C | – | 13.4%
47 | NCCCC(=O)O | – | 17.5%
48 | c1ccc2c(c1)OCC(CN1CCCCC1)O2 (stereo not drawn) | – | -25.9%
49 | Cc1cn([C@H]2C[C@H](O)[C@@H](CO)O2)c(=O)[nH]c1=O | – | -1.7%
50 | c1ccc(-c2ccc(C(c3ccccc3)n3ccnc3)cc2)cc1 (stereo not drawn) | 10.6 µM (active) | –
51 | Cc1c(O)c(=O)ccn1C | – | 16.6%
52 | CC1(C)S[C@@H]2[C@H](N3C(=O)C(c4ccccc4)NC3(C)C)C(=O)N2[C@H]1C(=O)O (stereo partly drawn) | – | 2.78%
53 | COc1ccc(/C=C/C(=O)Nc2ccccc2C(=O)O)cc1OC | – | -3.09%
54 | O=C(O)[C@H]1CN(C/C=C/P(=O)(O)O)CCN1 | – | 8.16%
55 | CCC(=O)OC(OP(=O)(CCCCc1ccccc1)CC(=O)N1C[C@H](C2CCCCC2)C[C@H]1C(=O)O)C(C)C (stereo partly drawn) | – | 1.67%
56 | CCSCC | – | -20.8% [at 95 µM]
57 | CCCCCCCCCC(=O)NO | inactive | –
58 | CCN(CC)C(=O)[C@]1(c2ccccc2)C[C@@H]1CN | – | 8.49%
59 | CC(C)=CCC/C(C)=C/CC/C(C)=C/CC/C(C)=C/CC1=C(C)C(=O)c2ccccc2C1=O | 29.8 µM (active) and 10.6 µM (active) | –
60 | C[Se]CC[C@H](N)C(=O)O | – | 12%
61 | CN(C/C=C/c1ccccc1)Cc1cccc2ccccc12 | 26.6 µM (active) | –
62 | CC(C)CCC[C@@H](C)[C@H]1CC[C@H]2[C@@H]3CC[C@@H]4C[C@H](O)CC[C@]4(C)[C@H]3CC[C@]12C | – | 0.314%
63 | Nc1cc(Cl)c(NC2=NCCN2)c(Cl)c1 | – | 18.7%
